Targets with a hit are over-represented here; the source holds about 8,800 in all. About 0.5% of all pairs of compound and target were hits.
What was measured:
Assay in all cases: log2 fold change, soluble protein after heating vs DMSO (PISA); higher = thermal stabilisation; K562 lysate, 10 uM; active = over 0.2 and 3.5 SD of the protein, either way, in both replicates (recomputed)
[1] = compound: NCC(=O)Nc1ccc(-n2nc(C(F)(F)F)cc2-c2ccc3c(ccc4ccccc43)c2)cc1
Procedure, shortened: (§1)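 K562 pellets were dounce-homogenised in PBS pH 7.4 with 1 mM MgCl2, and the crude extract at 1 mg/mL protein was treated with 10 μM compound for 30 min. Aliquots were heated for 3 min across 48°C-58°C, pooled, and brought to 0.5% NP-40 at 4°C; soluble protein was the supernatant after 21,000xg for 90 min. Soluble protein was quantified by TMTpro 16plex LC-MS/MS with channel sums equalised, and reported as log2 fold change in thermal stability against DMSO controls, with values from duplicates.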

[2] = compound: O=C(CCCCCCC(=O)Nc1ccccc1)NO [vorinostat]
Procedure, shortened: as §1

[3] = compound: O=C(O)c1ccc2c(c1)nc(Nc1cccc(Cl)c1)c1ccncc12 [silmitasertib]
Procedure, shortened: as §1

[4] = compound: O=C1NC(=O)C(c2cnc3ccccn23)=C1c1cn2c3c(cc(F)cc13)CN(C(=O)N1CCCCC1)CC2
Procedure, shortened: as §1

[5] = compound: c1cn2cc(-c3ccc4cn[nH]c4c3)nc(Nc3ccc(N4CCOCC4)cc3)c2n1 [entospletinib]
Procedure, shortened: as §1

Measured: log2 fold change

YES1 (UniProt P07947)
Chain of UniProt P07947 (P07947 whole entry, looked up): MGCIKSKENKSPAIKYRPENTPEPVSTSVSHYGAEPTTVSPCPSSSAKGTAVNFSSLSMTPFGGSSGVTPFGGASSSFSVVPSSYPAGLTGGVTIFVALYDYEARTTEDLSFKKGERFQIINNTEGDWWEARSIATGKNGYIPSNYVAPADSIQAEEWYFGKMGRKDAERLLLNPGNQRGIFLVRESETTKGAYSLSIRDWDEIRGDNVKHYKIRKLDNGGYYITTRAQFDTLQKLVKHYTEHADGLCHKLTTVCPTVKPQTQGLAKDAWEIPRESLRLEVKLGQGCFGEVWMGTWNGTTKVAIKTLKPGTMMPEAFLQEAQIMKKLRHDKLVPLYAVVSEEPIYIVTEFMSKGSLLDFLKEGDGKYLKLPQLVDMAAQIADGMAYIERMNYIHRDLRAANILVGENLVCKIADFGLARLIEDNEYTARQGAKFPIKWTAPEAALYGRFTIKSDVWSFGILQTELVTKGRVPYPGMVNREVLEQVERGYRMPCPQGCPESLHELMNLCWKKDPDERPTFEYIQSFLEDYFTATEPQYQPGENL
inactive: [1] 0.09 | [2] -0.067 | [3] -0.187 | [4] -0.054 | [5] 0.038

ZKSCAN8 (UniProt Q15776)
inactive: [1] 0.015 | [2] 0.229 | [3] -0.005 | [4] 0.055 | [5] -0.002

URGCP (UniProt Q8TCY9)
inactive: [1] 0

YLPM1 (UniProt P49750)
Chain of UniProt P49750 (P49750 whole entry, looked up): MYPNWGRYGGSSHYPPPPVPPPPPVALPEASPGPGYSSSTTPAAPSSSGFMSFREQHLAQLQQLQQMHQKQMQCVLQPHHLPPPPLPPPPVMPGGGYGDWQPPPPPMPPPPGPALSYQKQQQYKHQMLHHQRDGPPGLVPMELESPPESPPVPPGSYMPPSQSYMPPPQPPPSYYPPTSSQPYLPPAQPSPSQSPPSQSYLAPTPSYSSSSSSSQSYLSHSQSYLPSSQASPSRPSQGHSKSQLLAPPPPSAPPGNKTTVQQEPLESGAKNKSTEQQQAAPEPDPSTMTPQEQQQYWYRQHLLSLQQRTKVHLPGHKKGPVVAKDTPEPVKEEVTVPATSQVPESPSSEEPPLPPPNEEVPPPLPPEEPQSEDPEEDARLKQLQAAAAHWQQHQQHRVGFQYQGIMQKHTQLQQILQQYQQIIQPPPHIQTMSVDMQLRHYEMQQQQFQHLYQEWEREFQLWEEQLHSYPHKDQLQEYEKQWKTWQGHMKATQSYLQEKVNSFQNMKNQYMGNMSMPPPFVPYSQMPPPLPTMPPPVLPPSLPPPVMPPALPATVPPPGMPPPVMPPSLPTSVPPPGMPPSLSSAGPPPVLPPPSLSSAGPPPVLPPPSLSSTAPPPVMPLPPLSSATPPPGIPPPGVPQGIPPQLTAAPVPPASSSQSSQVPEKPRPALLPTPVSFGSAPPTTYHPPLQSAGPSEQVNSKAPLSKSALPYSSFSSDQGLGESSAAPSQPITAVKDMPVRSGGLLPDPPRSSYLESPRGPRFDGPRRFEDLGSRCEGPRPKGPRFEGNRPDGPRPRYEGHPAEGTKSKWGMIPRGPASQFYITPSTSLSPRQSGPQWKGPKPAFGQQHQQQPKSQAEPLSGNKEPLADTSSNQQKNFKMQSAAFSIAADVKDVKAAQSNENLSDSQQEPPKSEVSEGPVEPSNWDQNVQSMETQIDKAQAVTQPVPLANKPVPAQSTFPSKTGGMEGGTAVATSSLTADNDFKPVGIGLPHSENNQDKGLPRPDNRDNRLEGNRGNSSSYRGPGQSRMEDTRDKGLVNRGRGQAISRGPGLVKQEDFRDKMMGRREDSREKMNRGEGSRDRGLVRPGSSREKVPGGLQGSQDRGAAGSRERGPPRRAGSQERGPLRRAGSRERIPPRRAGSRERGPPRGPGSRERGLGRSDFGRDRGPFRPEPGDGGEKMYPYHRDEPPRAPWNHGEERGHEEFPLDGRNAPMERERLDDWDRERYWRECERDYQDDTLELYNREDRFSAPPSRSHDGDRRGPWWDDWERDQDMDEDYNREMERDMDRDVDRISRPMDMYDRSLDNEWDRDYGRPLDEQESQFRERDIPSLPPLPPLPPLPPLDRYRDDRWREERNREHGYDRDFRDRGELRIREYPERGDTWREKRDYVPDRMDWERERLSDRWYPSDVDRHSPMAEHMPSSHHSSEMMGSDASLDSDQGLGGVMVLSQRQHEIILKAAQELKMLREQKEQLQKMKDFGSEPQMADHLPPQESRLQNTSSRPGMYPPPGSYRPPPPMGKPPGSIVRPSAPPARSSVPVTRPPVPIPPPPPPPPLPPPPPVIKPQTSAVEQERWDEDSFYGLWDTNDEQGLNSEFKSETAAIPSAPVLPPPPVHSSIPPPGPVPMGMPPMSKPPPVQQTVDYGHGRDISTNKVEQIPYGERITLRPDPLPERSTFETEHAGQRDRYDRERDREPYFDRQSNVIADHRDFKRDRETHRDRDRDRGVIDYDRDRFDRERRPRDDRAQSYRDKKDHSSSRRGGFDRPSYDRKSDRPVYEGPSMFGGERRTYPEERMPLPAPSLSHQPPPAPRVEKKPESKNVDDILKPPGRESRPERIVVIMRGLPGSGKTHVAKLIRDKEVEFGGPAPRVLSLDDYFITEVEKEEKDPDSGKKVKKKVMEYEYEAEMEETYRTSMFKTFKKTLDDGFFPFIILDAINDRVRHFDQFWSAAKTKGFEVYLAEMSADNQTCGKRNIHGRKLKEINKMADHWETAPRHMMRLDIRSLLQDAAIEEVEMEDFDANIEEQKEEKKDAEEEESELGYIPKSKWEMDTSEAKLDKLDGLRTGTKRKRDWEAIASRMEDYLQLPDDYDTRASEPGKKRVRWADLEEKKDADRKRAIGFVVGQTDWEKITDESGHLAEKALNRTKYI
inactive: [1] 0.013 | [2] -0.126 | [3] -0.011 | [4] 0.017 | [5] -0.004

ZNHIT6 (UniProt Q9NWK9)
inactive: [1] 0.001 | [3] -0.041 | [4] 0.002 | [5] -0.062
active: [2] -0.218

VPS54 (UniProt Q9P1Q0)
inactive: [1] 0.112 | [2] -0.055 | [3] -0.001 | [4] 0.002 | [5] 0.007

USP48 (UniProt Q86UV5)
inactive: [1] -0.054 | [3] 0.07 | [4] 0.034 | [5] -0.102
active: [2] -0.528

ZBTB40 (UniProt Q9NUA8)
inactive: [1] 0.073 | [2] -0.118 | [3] 0.024 | [4] 0.036

XPO5 (UniProt Q9HAV4)
active: [2] -0.574
inactive: [1] 0 | [3] 0.035 | [4] 0.011 | [5] 0.015

ZSWIM8 isoform 4 (UniProt A7E2V4)
inactive: [1] 0.079 | [2] -0.07 | [3] 0.081 | [4] 0.071 | [5] -0.018

XPNPEP1 isoform 3 (UniProt Q9NQW7)
inactive: [1] 0.006 | [2] -0.068 | [3] -0.001 | [4] -0.019 | [5] 0.002

VRK1 (UniProt Q99986)
inactive: [1] -0.013 | [2] -0.08 | [3] 0.091 | [4] 0.002 | [5] 0.056

USP3 (UniProt Q9Y6I4)
inactive: [1] 0.015 | [3] -0.026 | [4] 0.015 | [5] -0.013
active: [2] -0.469

ZMYM2 (UniProt Q9UBW7)
Chain of UniProt Q9UBW7 (Q9UBW7 whole entry, looked up): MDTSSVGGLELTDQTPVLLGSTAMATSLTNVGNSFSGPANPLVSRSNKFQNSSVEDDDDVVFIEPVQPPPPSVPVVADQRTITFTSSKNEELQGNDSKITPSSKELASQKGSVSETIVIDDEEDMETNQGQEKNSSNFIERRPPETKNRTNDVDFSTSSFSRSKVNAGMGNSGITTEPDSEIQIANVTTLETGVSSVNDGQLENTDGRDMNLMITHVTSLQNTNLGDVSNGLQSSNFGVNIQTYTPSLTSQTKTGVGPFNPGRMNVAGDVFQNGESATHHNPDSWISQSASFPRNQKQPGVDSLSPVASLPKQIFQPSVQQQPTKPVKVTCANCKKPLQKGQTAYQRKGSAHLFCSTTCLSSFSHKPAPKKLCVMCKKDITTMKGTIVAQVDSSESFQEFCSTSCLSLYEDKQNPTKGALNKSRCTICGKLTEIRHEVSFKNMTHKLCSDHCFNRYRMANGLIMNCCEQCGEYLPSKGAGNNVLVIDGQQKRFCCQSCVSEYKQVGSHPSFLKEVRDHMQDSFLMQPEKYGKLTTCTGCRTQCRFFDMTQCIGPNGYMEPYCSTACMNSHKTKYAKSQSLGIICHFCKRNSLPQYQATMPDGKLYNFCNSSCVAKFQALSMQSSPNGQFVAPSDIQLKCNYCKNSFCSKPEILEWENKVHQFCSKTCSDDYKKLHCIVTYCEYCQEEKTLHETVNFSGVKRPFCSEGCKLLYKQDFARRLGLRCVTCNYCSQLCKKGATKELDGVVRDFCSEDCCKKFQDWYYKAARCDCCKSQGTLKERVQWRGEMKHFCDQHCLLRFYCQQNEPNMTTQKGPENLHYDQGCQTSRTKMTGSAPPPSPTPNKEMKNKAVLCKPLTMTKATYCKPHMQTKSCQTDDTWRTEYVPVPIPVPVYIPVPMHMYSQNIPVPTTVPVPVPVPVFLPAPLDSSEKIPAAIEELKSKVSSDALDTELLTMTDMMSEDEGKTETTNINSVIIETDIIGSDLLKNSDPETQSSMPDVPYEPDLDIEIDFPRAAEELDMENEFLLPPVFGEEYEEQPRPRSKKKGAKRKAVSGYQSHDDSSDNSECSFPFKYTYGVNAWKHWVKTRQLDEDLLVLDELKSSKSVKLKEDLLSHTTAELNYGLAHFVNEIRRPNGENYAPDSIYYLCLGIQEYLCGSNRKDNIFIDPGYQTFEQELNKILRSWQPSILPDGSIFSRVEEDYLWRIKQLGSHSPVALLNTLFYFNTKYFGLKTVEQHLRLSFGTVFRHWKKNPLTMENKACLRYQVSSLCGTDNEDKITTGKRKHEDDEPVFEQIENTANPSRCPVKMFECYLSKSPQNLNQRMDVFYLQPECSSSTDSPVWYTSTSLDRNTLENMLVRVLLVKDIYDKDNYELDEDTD
active: [2] -0.609
inactive: [1] -0.125 | [3] 0.034 | [4] 0.019 | [5] 0.069

WDR24 (UniProt Q96S15)
inactive: [1] 0.041 | [2] -0.202 | [3] 0.134 | [4] 0.032 | [5] 0.022

WDR45 isoform 2 (UniProt Q9Y484)
Chain of UniProt Q9Y484 (Q9Y484 whole entry, looked up): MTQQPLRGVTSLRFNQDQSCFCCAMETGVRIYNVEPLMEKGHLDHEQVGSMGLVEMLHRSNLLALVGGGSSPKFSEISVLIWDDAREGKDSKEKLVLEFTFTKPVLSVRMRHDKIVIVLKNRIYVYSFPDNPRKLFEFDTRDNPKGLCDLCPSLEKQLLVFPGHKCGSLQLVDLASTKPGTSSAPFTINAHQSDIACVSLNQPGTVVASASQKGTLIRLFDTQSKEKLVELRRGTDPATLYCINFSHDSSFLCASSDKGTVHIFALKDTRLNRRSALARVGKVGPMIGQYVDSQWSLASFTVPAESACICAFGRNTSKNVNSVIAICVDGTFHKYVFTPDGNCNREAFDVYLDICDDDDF
inactive: [1] 0.018 | [2] 0.025 | [3] 0.016 | [4] 0 | [5] 0.009

ZNF644 (UniProt Q9H582)
inactive: [1] -0.007 | [2] 0.222 | [3] -0.092 | [4] 0.016 | [5] -0.022

YRDC (UniProt Q86U90)
inactive: [1] 0.024 | [3] 0.006 | [4] -0.017 | [5] -0.016
active: [2] -0.424

UTP3 (UniProt Q9NQZ2)
inactive: [2] 0.143 | [3] 0.022 | [4] -0.039 | [5] 0.02
active: [1] 0.307

ZC3H11A (UniProt O75152)
active: [2] -0.375
inactive: [1] 0.123 | [3] -0.026 | [4] 0.062 | [5] -0.009

UNC45A (UniProt Q9H3U1)
inactive: [1] -0.005 | [3] 0.011 | [4] 0.008 | [5] 0.01
active: [2] -0.588

XPOT (UniProt O43592)
inactive: [1] -0.012 | [3] 0.035 | [4] 0.009 | [5] 0.037
active: [2] -0.656

USP22 (UniProt Q9UPT9)
active: [2] -0.323
inactive: [1] -0.069 | [3] -0.045 | [4] 0.001 | [5] 0.059

USP48 isoform 8 (UniProt Q86UV5)
active: [2] -0.474
inactive: [1] 0.014 | [3] 0.009 | [4] -0.022 | [5] 0.021

WDR36 (UniProt Q8NI36)
inactive: [1] -0.051 | [3] 0.044 | [4] 0.028 | [5] -0.011
active: [2] -0.345

WDR62 isoform 4 (UniProt O43379)
inactive: [1] 0.045 | [3] 0.01 | [4] -0.014 | [5] -0.016
active: [2] -0.423

USP9X (UniProt Q93008)
inactive: [1] 0.011 | [3] 0.028 | [4] -0.012 | [5] 0
active: [2] -0.466

ZC3H13 (UniProt Q5T200)
inactive: [1] 0.174 | [2] -0.052 | [3] -0.008 | [4] -0.104 | [5] 0.001

WDR20 isoform 7 (UniProt Q8TBZ3)
inactive: [1] 0.01 | [2] 0.009 | [3] 0.087 | [4] -0.013 | [5] 0.018

VAV1 (UniProt P15498)
active: [2] -0.268
inactive: [1] -0.003 | [3] 0 | [4] -0.027 | [5] 0.004

WIPI2 (UniProt Q9Y4P8)
active: [2] -0.303
inactive: [1] -0.036 | [3] 0.033 | [4] -0.005 | [5] -0.008

VAV3 isoform 4 (UniProt Q9UKW4)
inactive: [1] 0.128 | [2] -0.358 | [3] 0.148 | [4] -0.115 | [5] 0.295

ZMAT2 (UniProt Q96NC0)
Chain of UniProt Q96NC0 (Q96NC0 whole entry, looked up): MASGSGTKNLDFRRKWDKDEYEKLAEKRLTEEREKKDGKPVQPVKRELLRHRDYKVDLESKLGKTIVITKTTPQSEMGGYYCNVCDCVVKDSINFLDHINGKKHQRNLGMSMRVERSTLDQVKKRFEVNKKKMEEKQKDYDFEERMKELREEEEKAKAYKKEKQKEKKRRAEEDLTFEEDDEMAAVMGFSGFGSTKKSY
inactive: [1] 0.033 | [2] 0.188 | [3] -0.051 | [4] -0.024 | [5] 0.021

YTHDC2 (UniProt Q9H6S0)
inactive: [1] 0.061 | [3] -0.007 | [4] 0.018 | [5] 0.013
active: [2] -0.231

VCPIP1 (UniProt Q96JH7)
inactive: [1] 0.007 | [3] 0.029 | [4] -0.021 | [5] 0.006
active: [2] 0.894

VPS28 (UniProt Q9UK41)
inactive: [1] 0.03 | [3] -0.002 | [4] -0.043 | [5] 0.033
active: [2] -0.37

WDR77 (UniProt Q9BQA1)
inactive: [1] -0.052 | [2] -0.067 | [3] 0.041 | [4] -0.01 | [5] 0.006

VPS11 (UniProt Q9H270)
active: [2] -0.509
inactive: [1] 0.023 | [3] -0.009 | [4] 0.011 | [5] -0.006

YDJC (UniProt A8MPS7)
active: [2] -0.443
inactive: [1] 0.048 | [3] 0.023 | [4] -0.051 | [5] 0.051

WDR6 (UniProt Q9NNW5)
inactive: [1] 0.012 | [3] 0.01 | [4] -0.025 | [5] 0
active: [2] -0.321

ZNF318 (UniProt Q5VUA4)
active: [2] -0.332
inactive: [1] 0.064 | [3] -0.045 | [4] -0.059 | [5] -0.024

YTHDF3 (UniProt Q7Z739)
inactive: [1] 0.064 | [2] 0.03 | [3] -0.084 | [4] -0.169 | [5] 0.006

UNKL (UniProt E9PDK2)
inactive: [1] -0.336 | [4] 0.003 | [5] 0.108

UQCRC2 (UniProt P22695)
Chain of UniProt P22695 (P22695 whole entry, looked up): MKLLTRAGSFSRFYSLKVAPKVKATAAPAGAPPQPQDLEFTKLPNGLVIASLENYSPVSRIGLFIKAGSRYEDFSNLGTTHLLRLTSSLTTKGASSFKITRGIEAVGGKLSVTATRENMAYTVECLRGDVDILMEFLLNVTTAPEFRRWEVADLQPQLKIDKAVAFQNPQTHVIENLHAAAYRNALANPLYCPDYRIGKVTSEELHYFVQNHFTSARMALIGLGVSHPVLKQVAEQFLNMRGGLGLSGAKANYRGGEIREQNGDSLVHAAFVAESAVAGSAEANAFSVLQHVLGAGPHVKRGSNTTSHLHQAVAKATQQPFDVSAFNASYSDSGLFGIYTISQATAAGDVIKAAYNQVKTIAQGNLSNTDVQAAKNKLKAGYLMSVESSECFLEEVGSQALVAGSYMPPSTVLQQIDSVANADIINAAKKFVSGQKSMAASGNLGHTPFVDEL
inactive: [1] 0.01 | [2] 0.123 | [3] -0.013 | [4] 0.03 | [5] 0.007

ZNF652 (UniProt Q9Y2D9)
inactive: [4] -0.042

UTRN isoform 2 (UniProt P46939)
inactive: [2] 0.173 | [3] -0.144 | [5] -0.424

WAC isoform 5 (UniProt Q9BTA9)
inactive: [2] -0.002 | [3] 0.351

YBEY (UniProt P58557)
inactive: [1] 0.035 | [2] -0.136 | [3] 0.063 | [5] 0.029

WDR91 (UniProt A4D1P6)
active: [2] -0.227
inactive: [1] -0.045 | [3] 0.042 | [4] -0.004 | [5] -0.029

VASN (UniProt Q6EMK4)
inactive: [2] 0.233 | [3] -0.263 | [5] -0.027

VPS16 (UniProt Q9H269)
active: [2] -0.543
inactive: [1] -0.047 | [3] 0.076 | [4] -0.01 | [5] 0.03

ZMYM1 (UniProt Q5SVZ6)
inactive: [1] -0.014 | [2] -0.202 | [3] 0.042 | [4] -0.004 | [5] 0.021

ZNF451 (UniProt Q9Y4E5)
inactive: [1] 0.064 | [3] -0.003 | [4] -0.013 | [5] 0.019
active: [2] -0.538

UNC13A (UniProt Q9UPW8)
inactive: [2] -0.485 | [3] 0.078

WEE1 (UniProt P30291)
inactive: [1] 0.023 | [3] 0.107 | [4] -0.03 | [5] -0.007
active: [2] -0.52

WIPI1 (UniProt Q5MNZ9)
inactive: [2] 0.088 | [3] -0.051 | [4] 0.026 | [5] -0.001

VPS41 (UniProt P49754)
active: [2] -0.471
inactive: [1] -0.025 | [3] 0.004 | [4] -0.018 | [5] 0.007

— the supplement of paper PMC10849652
